Source: PubChem BioAssay (several laboratories)
PTEN del growth: growth suppressors of cells with PTEN tumor suppressor deletion; HCT116 PTEN-null viability, CellTiter-Glo, 60 h; stronger effect = lower value; viability, % at 10 µM; 140,000 compounds, 1.2% hits; AID 827;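 active means viability at or below a set limit, 4 SD under the median of all tested compounds, cut at about 3.7% in these data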;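 further: PTEN knockout HCT116 line with beta catenin targeted HCT116 as companion control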
ROMK primary: modulators of human ROMK potassium channel. P48048. Tet-inducible ROMK, thallium flux fluorescence; actives lie on both sides. 130,000 compounds, 2% hits. B-score at 10 µM;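 active means signal ratio slope over the read window, or its plate-corrected B-score, at least 3 SD from the plate mean, either direction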;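 further: B-score of the F/F0 ratio slope over 7 to 12 s after thallium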
Target sequence (P48048 whole entry, looked up): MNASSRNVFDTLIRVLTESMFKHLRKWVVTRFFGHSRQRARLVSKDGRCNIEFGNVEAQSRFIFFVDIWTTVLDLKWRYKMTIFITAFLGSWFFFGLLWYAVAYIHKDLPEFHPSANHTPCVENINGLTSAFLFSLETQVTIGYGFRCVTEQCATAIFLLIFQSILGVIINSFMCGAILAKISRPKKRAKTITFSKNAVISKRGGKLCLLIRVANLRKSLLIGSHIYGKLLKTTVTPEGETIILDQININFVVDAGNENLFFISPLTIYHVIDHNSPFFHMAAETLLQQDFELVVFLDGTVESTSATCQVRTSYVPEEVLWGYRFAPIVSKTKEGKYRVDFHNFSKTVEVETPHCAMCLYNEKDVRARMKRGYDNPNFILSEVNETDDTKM
Insulin prom inh: TRM-6 insulin promoter activity inhibition; TRM-6 cells (human fetal islet line), insulin promoter-eGFP reporter, imaging; reporter expression induced with tamoxifen; 130,000 compounds, 0.9% hits; inhibition, % at 2 µM;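 active means inhibition above the mean plus 3 SD, with well images judged a real hit on visual review, cut at about 60% in these data, passing the limit was not always enough; inconclusive means inhibition over the cutoff but images rejected on review; inactive means inhibition not above the cutoff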
Lmaj promast: Leishmania major promastigote growth inhibition. inhibition, % at 10 µM. Leishmania major promastigotes, resazurin fluorescence viability. 200,000 compounds, 9% hits. AID 1063; in the data active means inhibition above about 50%;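 further: promastigotes grown with compound for 44 hours at 28 °C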
HCT116 bCat-KO: beta-catenin-lacking colon tumor cell growth suppression; HCT116 beta-catenin knockout viability, CellTiter-Glo, 60 h; stronger effect = lower value; viability, % at 10 µM; 140,000 compounds, 1.5% hits;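 active means viability at or under a set limit, the compound median less 4 SD, cut at about 6% in these data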;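 further: 0% = Hyamine 1622 control at 20 µM and 100% = untreated cell control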
p97 inhibitor: blocks human p97 ATPase activity. 220,000 compounds, 0.42% hits. recombinant p97 ATPase, Kinase-Glo ATP luminescence, 3 h. P55072. inhibition, % at 8 µM; in the data active means inhibition above about 15%;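 further: 0% = DMSO vehicle and 100% = wells lacking enzyme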
ROMK retest: confirmation of human ROMK potassium channel modulators | 3,000 compounds, 54% hits | normalized thallium flux (F/F0 slope) at 10 µM | AID 1917 | shares compounds with ROMK primary | ROMK thallium flux, fluorescence ratio; stronger effect = lower value;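 active means Flux at 10 µM at least 3 SD below or above vehicle control mean in one or both replicates; inconclusive means no clear call, values can overlap the other calls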
An asterisk follows results filed as active; i = inactive; ? = inconclusive; · = not tested or not shown. A selection: hits, their analogues and other compounds. The true share with any hit is near 10%.

SMILES	PTEN del growth	ROMK primary	Insulin prom inh	Lmaj promast	HCT116 bCat-KO	p97 inhibitor	ROMK retest
COCc1cc(C)n(CC(=O)Nc2cc(C)cc(C)c2)c(=O)c1C#N	·	-0.81	·	-5	·	8	·
CSc1ccc(CN2CCN(Cc3ccc([N+](=O)[O-])cc3)CC2)cc1	·	-3.9*	-23	91*	·	0	0.054*
CCOc1ccc(C2CC(c3c(O)c4ccccc4oc3=O)=NN2c2ccccc2)cc1OC (centres undefined)	·	-6.6*	-338	3	·	-2	0.028*
COc1ccc(NC(=O)/C(C#N)=C/c2ccc(Sc3nncn3C)c([N+](=O)[O-])c2)cc1	·	-6.5*	·	31	·	2	0.036*
COc1cccc(CN(C(=O)/C=C/c2ccc(Cl)cc2)C2CCS(=O)(=O)C2)c1 (centres undefined)	·	-0.31	·	12	·	0	·
O=S(=O)(c1ccc(F)cc1)N1CCN(CC(O)COCc2cccs2)CC1 (centres undefined)	90	·	·	-10	95	1	·
O=C(/C=C/c1ccccc1)N1CCN(c2cccc(Cl)n2)CC1	94	·	-14	-2	94	2	·
CCc1nnc(NC(=O)C2CCC(CNc3c(N4CCCCC4)c(=O)c3=O)CC2)s1 (centres undefined)	·	-12*	·	·	·	2	0.086
Cc1ccc2nsnc2c1NC(=O)CCl	·	-13*	·	5	·	8	0.079
CC1(CC(=O)N/N=C/c2cc([N+](=O)[O-])c(O)cc2O)OCCO1	·	0.7	56	-3	·	6	0.081
CCN1CCN(c2c(/C=C3\SC(=S)N(Cc4ccco4)C3=O)c(C)c(C#N)c(=O)n2C)CC1	·	·	·	·	·	9	0.048*
CCOC(=O)CSC1=NC(=O)/C(=C\c2ccc(OC(C)=O)cc2)S1	93	·	0	-1	95	-5	0.04*
CCN(CC)S(=O)(=O)c1ccc(Cl)c(NC(=O)COC(=O)c2ccc(O)cc2)c1	·	-1.8	0	2	·	5	0.074
O=C(Nc1ccc(F)cc1)c1nn(-c2ccccc2)c(=O)cc1Cl	·	-3.3*	-30	98*	·	5	0.066*
O=C1NN(c2ccccc2)C(=O)/C1=C/c1ccc(Sc2cccc3ccccc23)o1	70	-3.9*	7	38	67	5	0.067*
COc1cccc(CN(Cc2ccccc2F)S(=O)(=O)c2ccc(S(=O)(=O)NCc3ccccc3)cc2)c1	104	0.67	·	15	95	1	·
Cc1cccc(NC(=S)N(C)C)c1C	·	·	·	·	·	5	·
COc1ccc2nc(C)cc(SCC(=O)N/N=C/c3ccc(O)c(O)c3)c2c1	·	0.71	·	15	·	8	·
CCOC(=O)C(C)Oc1ccsc1C(=O)OC (centres undefined)	92	·	4	-6	97	3	·
Cc1cc2nnc(SCC(=O)Nc3cccc(S(=O)(=O)N4CCOCC4)c3)n2c2ccccc12	86	·	·	0	92	-1	0.082
NC1=NC(=O)/C(=C\c2cc([N+](=O)[O-])ccc2Cl)S1	·	-2*	·	19	·	5	0.066*
COc1cccc(/C=c2\sc3nc(-c4cccs4)nn3c2=O)c1OC	99	·	·	-2	96	6	0.082
C/C(=N\N=C(/N)c1nonc1N)c1ccc2c(c1)OCO2	·	-0.088	·	·	·	-6	·
c1ccc(CCNc2nc(-c3ccccn3)nc3ccccc23)cc1	·	·	·	·	·	4	?
CN(C)c1ccc(C(=O)N/N=C/c2cc(Br)cc(Br)c2O)cc1	·	-0.045	·	·	·	5	·
SMILES	PTEN del growth	ROMK primary	Insulin prom inh	Lmaj promast	HCT116 bCat-KO	p97 inhibitor	ROMK retest
Cc1ccsc1/C=N/NC(=O)c1cc(-c2ccncc2)nc2ccccc12	14	4.8*	-362	29	16	4	?
O=[N+]([O-])c1ccc(OC(F)F)c(/C=N/n2cnnc2)c1	·	·	·	·	·	5	·
COc1ccc(N(C(=O)c2ccco2)C(C(=O)NC2CCCCC2)c2cccs2)cc1OC (centres undefined)	102	-0.042	-33	-1	104	-5	·
Cc1cccc(NC(=O)N2CCCC2C(=O)Nc2ccccc2)c1 (centres undefined)	·	-0.96	·	3	·	5	·
COCCNC(=O)/C(C#N)=C/c1c(F)cccc1Cl	·	-3.7*	·	49	·	3	0.037*
Cc1sccc1/C=N/NC(=O)c1cccc2ccccc12	86	-0.29	12	10	96	-2	·
O=C(Nc1ccc(OCC(=O)N2CCC(Cc3ccccc3)CC2)cc1)c1ccco1	78	-3.1*	4	51*	84	1	0.067*
CSc1nc(C)cc(OCC(=O)N/N=C/c2ccccc2O)n1	23	2.9*	·	-3	16	-5	0.081
CC(=O)c1c(O)ccc2c(-c3ccccc3)cc(=O)oc12	103	-0.27	29	-7	96	3	·
COC(=O)c1cc(C(=O)N2CCN(c3cccc(Cl)c3)CC2)cc([N+](=O)[O-])c1	·	3.7*	·	50*	·	0	?
COC(=O)c1cc(NC(=O)c2ccccc2)c(=O)oc1C/C=N\OCc1ccc(Cl)cc1Cl	103	-2.8*	61	-15	107	0	0.065*
COc1cc(OC)cc(C(=O)NNC(=S)NC2CC2)c1	·	-0.41	·	1	·	1	·
CC1CCN(S(=O)(=O)c2cccc(C(=O)O)c2)CC1	90	-0.61	·	-9	93	1	·
c1cc2c(cn1)cnc1cscc12	106	2.6*	-14	19	98	8	0.092
C1CCN(c2nc(N3CCCCC3)nc(N3CCNCC3)n2)CC1	46	-3*	-9	68*	37	-4	0.067*
CCOC(=O)/C(C(C)=O)=C1/OC(=O)c2ccccc21	102	0.081	-37	-4	95	-2	·
Cc1c(Cl)cnc(NC(=O)COC(=O)c2cccc(S(=O)(=O)N3c4ccccc4CC3C)c2)c1Cl (centres undefined)	88	-1.2	22	25	86	1	·
Nc1nc(SCc2ccc(Cl)cc2Cl)nc2nc3c(cc12)CCCC3	14	-0.0066	-52	10	31	5	·
CCOc1cccc(N(C(=O)Cc2cccs2)C(C(=O)NC2CCCCC2)c2cccn2C)c1 (centres undefined)	67	-4.4*	-133	49	76	2	0.062*
O=C(O)c1ccc(Cl)c(S(=O)(=O)Nc2ccc3cn[nH]c3c2)c1	·	2.1	·	4	·	12	·
CC1=NN(c2ccc(Cl)cc2)C(=O)C1	·	0.2	·	1	·	14	·
COCc1cc(C)nc(SCC(=O)c2ccc(O)c(O)c2)c1C#N	36	1.7*	?	4	39	8	0.077
CCOC(=O)N1CCN(C(=O)C2CCN(Cc3nc(-c4ccccc4C)oc3C)CC2)CC1	78	·	·	4	80	-3	·
CC1(C)Cc2c(C#N)c(N3CCN(C(=O)c4ccccc4Cl)CC3)nc(-c3ccco3)c2CS1	73	-1.8*	·	-4	73	-4	0.089
CC1=NOC(=O)/C1=C\c1ccc(-c2ccccc2Br)o1	·	-8.7*	-14	99*	·	8	0.062*
CC(C)(C)c1ccc(C(=O)Nc2sc3c(c2C(=O)O)CCC3)cc1	·	0.23	-30	0	·	-3	0.074
Cc1c([C@H]2[C@@H](CC#N)C2(C)C)c2ccccc2n1C	92	-1.1	4	3	90	-1	·
c1ccc2sc(Sc3ncnc4sccc34)nc2c1	4	·	22	69*	4.2*	5	0.078
